Measured values published in PubChem BioAssay (EPA / NIEHS).
Values joined by “and” are separate entries in the source; they are usually repeats but may differ in a detail not shown here. Equal entries are not always repeated. Results filed as inconclusive are left out. Some structures have more than one record in an assay (separate samples or runs), and their calls can disagree. Active and inactive are the calls of the source. The calls were made as follows: active = hit-call score of the fitted dose curve at least 0.9, where 1 is the maximum; inconclusive = response in the unintended direction; inactive = score below 0.9.

Each compound was assayed against Estrogen receptor (Homo sapiens) + Estrogen receptor beta (Homo sapiens) (UniProt P03372+Q92731) (assay: OT_ER_ERaERb_1440: Odyssey Thera (OT) 24-hour HEK293T Protein-Complementation Assay for Estrogen Receptor-alpha/-beta Homodimer (AID 2283356);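 also: hits raise reporter fluorescence and both agonists and antagonists give an increase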).
Chain of Estrogen receptor (Homo sapiens) + Estrogen receptor beta (Homo sapiens) (P03372 whole entry, looked up, the tested form may be a part): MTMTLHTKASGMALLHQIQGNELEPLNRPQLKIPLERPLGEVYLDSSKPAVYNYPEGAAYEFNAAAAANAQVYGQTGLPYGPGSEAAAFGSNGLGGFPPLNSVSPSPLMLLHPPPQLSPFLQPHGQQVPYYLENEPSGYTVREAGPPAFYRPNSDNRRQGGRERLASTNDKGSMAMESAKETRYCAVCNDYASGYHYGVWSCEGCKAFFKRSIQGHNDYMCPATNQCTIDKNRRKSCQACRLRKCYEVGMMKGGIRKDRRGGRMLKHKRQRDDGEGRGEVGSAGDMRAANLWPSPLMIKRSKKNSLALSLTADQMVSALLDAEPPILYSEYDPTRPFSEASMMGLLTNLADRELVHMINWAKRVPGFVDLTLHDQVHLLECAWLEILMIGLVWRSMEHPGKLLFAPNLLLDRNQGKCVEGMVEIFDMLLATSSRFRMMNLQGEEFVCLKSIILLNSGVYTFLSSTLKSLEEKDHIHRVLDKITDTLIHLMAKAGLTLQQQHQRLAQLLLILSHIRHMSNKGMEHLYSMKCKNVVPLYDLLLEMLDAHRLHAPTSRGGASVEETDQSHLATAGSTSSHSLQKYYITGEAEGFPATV
Chain of Estrogen receptor (Homo sapiens) + Estrogen receptor beta (Homo sapiens) (Q92731 whole entry, looked up, the tested form may be a part): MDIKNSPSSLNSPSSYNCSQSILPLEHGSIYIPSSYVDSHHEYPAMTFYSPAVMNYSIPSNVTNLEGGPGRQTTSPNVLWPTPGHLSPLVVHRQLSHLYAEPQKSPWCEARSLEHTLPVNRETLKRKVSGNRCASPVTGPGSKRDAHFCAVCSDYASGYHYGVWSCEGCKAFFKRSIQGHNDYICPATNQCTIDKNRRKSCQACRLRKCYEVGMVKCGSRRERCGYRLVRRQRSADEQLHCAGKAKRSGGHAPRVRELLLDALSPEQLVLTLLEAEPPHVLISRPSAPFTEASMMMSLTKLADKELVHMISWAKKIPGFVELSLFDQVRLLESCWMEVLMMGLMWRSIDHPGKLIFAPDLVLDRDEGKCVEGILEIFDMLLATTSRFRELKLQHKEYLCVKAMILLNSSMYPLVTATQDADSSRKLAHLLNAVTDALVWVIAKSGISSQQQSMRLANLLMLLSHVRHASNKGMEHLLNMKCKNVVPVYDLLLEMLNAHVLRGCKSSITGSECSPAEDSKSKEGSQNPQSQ
Protocol: OT_ER_ERaERb_1440 is a cell-based assay that uses HEK293T, a human kidney cell line, with measurements taken at 24 hours after chemical dosing in a 384-well plate.OT_ER_ERaERb_1440 is one of one assay component(s) measured or calculated from the OT_ER_ERaERb_1440 assay. It is designed to make measurements of protein fragment complementation, a form of binding reporter, as detected with fluorescence intensity signals by Protein-fragment Complementation technology.Data from the assay component OT_ER_ERaERb_1440 was analyzed into 1 assay endpoint. This assay endpoint, OT_ER_ERaERb_1440, was analyzed in the positive analysis fitting direction relative to DMSO as the negative control and baseline of activity. Using a type of binding reporter, measures of receptor for gain-of-signal activity can be used to understand the binding at the pathway-level as they relate to the gene ESR1 and ESR2. Furthermore, this assay endpoint can be referred to as a primary readout, because the performed assay has only produced 1 assay endpoint. To generalize the intended target to other relatable targets, this assay endpoint is annotated to the nuclear receptor intended target family, where the subfamily is steroidal.
Protein-fragment complementation assay, or PCA, is a method for the identification and quantification of protein-protein interactions. In the PCA, the proteins of interest ("bait" and "prey") are each covalently linked to fragments of a third protein (e.g. DHFR, which acts as a "reporter"). Interaction between the bait and the prey proteins brings the fragments of the reporter protein in close proximity to allow them to form a functional reporter protein whose activity can be measured. The OT ER alpha / ER beta assay is a heterodimer PCA of the ligand binding domain (LBD) of ER alpha (amino acids 310-547) and human ER beta (amino acids 263-489) stably expressed in HEK293T cells. […] Fluorescent signal in the basal state of the assay is very low and is primarily punctuate and cytoplasmic. Modulation of this assay is quantified as an increase in mean fluorescence intensity in the nucleus (for agonists) or in the nucleus and cytoplasm (antagonists) relative to vehicle controls, and can be quantified on a high content imaging device or a laser scanning cytometer. The latter instrument is favored for this assay because of the rapid mode of data acquisition, the ability to acquire data from the entire cell population in a well (as opposed to a fraction of the well on the high content devices) and the larger dynamic range typically achieved with this instrument. To assess sensitivity of the ER alpha/ER beta LBD assay to ligand, cells were treated with the ER agonist 17- beta-estradiol (E2) in 10-point concentration- response format for 24 hours and monitored response on a laser scanning plate cytometer (Acumen eX3; TTP Lab Tech).
For `CCO[Si](CCCNC(N)=O)(OCC)OCC`, the outcome was “inactive”. With `CCCOC(=O)c1cc(O)c(O)c(O)c1` the AC50 was 49 µM (active). With `CCCCCc1ccc(N)cc1` the outcome was “inactive” and the AC50 was 18.9 µM (active) and 27.8 µM (active) and 42.5 µM (active). In the case of `Cc1occc1C(=O)Nc1ccc(C(=O)N2CCC(F)(F)/C(=C\C(=O)N3CCC(N4CCCCC4)CC3)c3ccccc32)cc1`, the AC50 is reported as 33.5 µM (active). For `CC(C)(C)c1csc(-c2cc3cc(OCc4ccccc4CC(=O)O)ccc3o2)n1`, the outcome was “inactive”. `CCOC(=O)O[C@H](C)OC(=O)c1ccc2c(c1)cc(C(=O)NC1CCN(C(C)C)CC1)n2Cc1cc(-c2ccc(Cl)s2)on1` was tested, and the outcome was “inactive”. In the case of `CCCCCCCCCCCO`, the outcome is reported as “inactive”. In the case of `COCC(C)OCC(C)OCC(C)O` (centres undefined), the outcome is reported as “inactive”. `COc1cccc([C@H](O)C2CCN(CCc3ccc(F)cc3)CC2)c1OC` was tested, and the outcome was “inactive”. In the case of `O=C=NCCCCCCN=C=O`, the outcome is reported as “inactive”. In the case of `CCCCCCCCOC(=O)c1cc(O)c(O)c(O)c1`, the AC50 is reported as 13 µM (active). In the case of `NC(=O)c1nc(-c2cccc(-c3cc(F)ccc3OCC(F)(F)C(F)(F)F)c2)n[nH]1`, the outcome is reported as “inactive”. For `Clc1ccccc1C(c1ccccc1)(c1ccccc1)n1ccnc1`, the outcome was “inactive”. For `O=C(O)c1ccccc1-n1cc(C(=O)O)c(=O)c2cc(Nc3c(F)cc(F)cc3Cl)c(Cl)cc21`, the outcome was “inactive”. With `CC[C@H](NC(=O)c1cc(F)ccc1NS(=O)(=O)c1cccc2cccnc12)c1ccccc1` the outcome was “inactive”. For `CCN(Cc1cccc(S(=O)(=O)O)c1)c1ccc(C(=C2C=CC(=[N+](CC)Cc3cccc(S(=O)(=O)O)c3)C=C2)c2ccccc2S(=O)(=O)[O-])cc1`, the outcome was “inactive”. In the case of `CN(C)c1ccc(C(=C2C=CC(=[N+](C)C)C=C2)c2ccc(N(C)C)cc2)cc1`, the outcome is reported as “inactive”. With `CN1C(=O)N(c2ccccc2Br)Cc2cnc(Nc3ccc4c(c3)OCC(CO)O4)nc21` (centres undefined) the outcome was “inactive”. For `CC[C@@H]1C[C@H](N(Cc2cc(C(F)(F)F)cc(C(F)(F)F)c2)C(C)=O)c2cc(C(F)(F)F)ccc2N1C(=O)OC(C)C`, the outcome was “inactive”. With `CCCCCCCCCCCCO` the outcome was “inactive”. In the case of `c1ccc(C[n+]2cccc3ccccc32)cc1`, the outcome is reported as “inactive”. In the case of `OC12N=C(c3ccccc3)SC1Cc1cc(Cl)ccc12` (centres undefined), the outcome is reported as “inactive”. `Cc1cc2c(cc1C(F)(F)F)N(C(=O)Nc1ccc(Oc3cccnc3C)nc1)CC2` was tested, and the outcome was “inactive”. With `Cc1cc(F)ccc1-c1cc(N2CC[C@@H](O)[C@H]2CO)ncc1N(C)C(=O)C(C)(C)c1cc(C(F)(F)F)cc(C(F)(F)F)c1` the outcome was “inactive”. For `O=c1ccc2ccccc2o1`, the outcome was “inactive”. With `O=C(Nc1ccc(Cl)cc1)Nc1ccc(Cl)c(Cl)c1` the outcome was “inactive”. `O=c1[nH]sc2ccccc12` was tested, and the outcome was “inactive”. `O=C(O)Cn1c(=O)n(Cc2ccc(Br)cc2F)c(=O)c2ccc(Cl)cc21` was tested, and the outcome was “inactive”. With `COc1cc(C(=O)NC2CCN(C)CC2)ccc1Nc1ncc2c(n1)N(C1CCCC1)CC(F)(F)C(=O)N2C` the AC50 was 11 µM (active). `Cc1ccc2oc(CN(Cc3ccccc3)C(=O)Nc3c(F)cc(F)cc3F)c(-c3ccc(Cl)cc3)c2c1` was tested, and the outcome was “inactive”. `CC(C)(O)c1ccc(CNC(=O)c2cccnc2Oc2ccc3nonc3c2)cc1` was tested, and the outcome was “inactive”. For `CC1=CC(=O)/C(=C(/C)O)C(=O)O1`, the outcome was “inactive”. `CCN(Cc1cccnc1)C(=O)c1cccc(Cl)c1[C@]1(C)C(=O)N(Cc2ccc(OC)cc2OC)c2ccc(Cl)cc21` was tested, and the outcome was “inactive”.
